Measurements from the supplement of paper PMC12494721.
Structures can show the parent of a compound that is named as a salt. Unmarked numbers belong to inactive results.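 How the source made its calls: for the amine columns active = adjusted P below 0.05 in both replicates with a change the same way and a mean fold change under 0.8 or over 1.25; inactive = the rest.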

What follows are molecules tested on Klebsiella aerogenes DSM 30053 (assay: fold change of Putrescine concentration vs plate DMSO controls (fold change (ratio)); higher = more amine produced, active = hit call of the paper (significant change in both replicates, either direction)). Conditions: incubation time: 27 h, anaerobic, 37 °C.
Summary of the method: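 Amine values are fold changes relative to DMSO-only wells on the same plate. They derive from 27 h, 37 °C anaerobic mGAM cultures of four gut bacterial strains in 80 µL wells, dosed at 20 µM final, or 50 µM final for sweeteners. Extraction of the whole culture, LC–triple-quadrupole MS in dynamic MRM mode, external calibration curves and within-batch drift correction were used, with 2 biological replicates averaged.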

Row | Compound | fold change of Putrescine concentration
1 | Nc1nc(CC(=O)Nc2ccc(CCNC[C@H](O)c3ccccc3)cc2)cs1 [Mirabegron] (20 µM) | 1.01
2 | CS(=O)(=O)OCCCCOS(C)(=O)=O [Busulfan] (20 µM) | 0.962
3 | CCN(CC)CCOC(=O)C(Cc1cccc2ccccc12)CC1CCCO1 (centres undefined) [Nafronyl oxalate] (20 µM) | 1
4 | C[C@H]1O[C@@H](O[C@H]2[C@@H](O)C[C@H](O[C@H]3[C@@H](O)C[C@H](O[C@H]4CC[C@@]5(C)[C@H](CC[C@@H]6[C@@H]5C[C@@H](O)[C@]5(C)[C@@H](C7=CC(=O)OC7)CC[C@]65O)C4)O[C@@H]3C)O[C@@H]2C)C[C@H](O)[C@@H]1O [Digoxin] (20 µM) | 0.999
5 | COc1cc(N)c(Cl)cc1C(=O)NC1CCN(CCCOc2ccc(F)cc2)CC1OC (centres undefined) [Cisapride] (20 µM) | 0.983
6 | O=C(O[C@@H]1C[C@@H]2C[C@H]3C[C@H](C1)N2CC3=O)c1c[nH]c2ccccc12 [Dolasetron mesilate] (20 µM) | 0.991
7 | Cc1oncc1C(=O)Nc1ccc(C(F)(F)F)cc1 [Leflunomide] (20 µM) | 1.01
8 | CC(C)Cn1cnc2c(N)nc3ccccc3c21 [Imiquimod] (20 µM) | 1.02
9 | Clc1ccc2c(c1)C(N1CCNCC1)=Nc1ccccc1O2 [Amoxapine] (20 µM) | 0.974
10 | CCCCCN(C)CCC(O)(P(=O)(O)O)P(=O)(O)O [Ibandronate sodium] (20 µM) | 1.01
11 | CN1CCc2c(c3ccccc3n2Cc2ccccc2)C1 [Mebhydroline 1,5-naphtalenedisulfonate] (20 µM) | 0.991
12 | C=C1/C(=C\C=C2/CCC[C@]3(C)[C@@H]([C@H](C)/C=C/[C@@H](O)C4CC4)CC[C@@H]23)C[C@@H](O)C[C@@H]1O [Calcipotriene] (20 µM) | 1.01
13 | Cc1nc(=O)c2cc(CN(C)c3ccc(C(=O)N[C@@H](CCC(=O)O)C(=O)O)s3)ccc2[nH]1 [Raltitrexed] (20 µM) | 0.968
14 | Cc1cn[nH]c1 [Fomepizole] (20 µM) | 0.995
15 | CC[C@@H]1C(=O)OC[C@@H]1Cc1cncn1C [Pilocarpine nitrate] (20 µM) | 1.01
16 | C=C(CC)C(=O)c1ccc(OCC(=O)O)c(Cl)c1Cl [Ethacrynic acid] (20 µM) | 1.03
17 | Cc1cccc(C)c1OCC(=O)N[C@@H](Cc1ccccc1)[C@@H](O)C[C@H](Cc1ccccc1)NC(=O)[C@H](C(C)C)N1CCCNC1=O [Lopinavir] (20 µM) | 1.04
18 | OCCN1C[C@H](O)[C@@H](O)[C@H](O)[C@H]1CO [Miglitol] (20 µM) | 1.01
19 | CCOc1ccccc1OCC1CNCCO1 (centres undefined) [Viloxazine hydrochloride] (20 µM) | 1
20 | CC[C@@]1(O)C(=O)OCc2c1cc1n(c2=O)Cc2cc3c(CN(C)C)c(O)ccc3nc2-1 [Topotecan] (20 µM) | 0.994

Row | Compound | fold change of Putrescine concentration
21 | CC(C)N1CCN(c2ccc(OCC3COC(Cn4cncn4)(c4ccc(Cl)cc4Cl)O3)cc2)CC1 (centres undefined) [Terconazole] (20 µM) | 0.993
22 | CN1CCN(c2c(F)cc3c(=O)c(C(=O)O)cn4c3c2OCN4C)CC1 [Marbofloxacin] (20 µM) | 0.607 (active)
23 | O=C(O)c1cc(=O)[nH]c(=O)[nH]1 [Orotic acid] (20 µM) | 1.01
24 | c1ccc2c(c1)Cc1ccccc1-2 [Fluorene] (20 µM) | 1.02
25 | Oc1c(Br)cc(Br)c2cccnc12 [Broxyquinoline] (20 µM) | 1.02
26 | CCC[C@@H]1C[C@@H](C(=O)N[C@@H]([C@H]2O[C@H](SC)[C@H](O)[C@@H](O)[C@H]2O)[C@H](C)Cl)N(C)C1 [Clindamycin hydrochloride] (20 µM) | 0.537
27 | COC(=O)Nc1nc2cc(Sc3ccccc3)ccc2[nH]1 [Fenbendazole] (20 µM) | 1.03
28 | CN(c1nccc(=O)[nH]1)C1CCN(c2nc3ccccc3n2Cc2ccc(F)cc2)CC1 [Mizolastine] (20 µM) | 0.991
29 | CC[N+](C)(C)c1cccc(O)c1 [Edrophonium chloride] (20 µM) | 1.03
30 | CC[C@@H]([C@H](C)O)n1ncn(-c2ccc(N3CCN(c4ccc(OC[C@@H]5CO[C@@](Cn6cncn6)(c6ccc(F)cc6F)C5)cc4)CC3)cc2)c1=O [Posaconazole hydrate] (20 µM) | 1.03
31 | COCC1=C(C(=O)OC(C)OC(=O)OC(C)C)N2C(=O)[C@@H](NC(=O)/C(=N\OC)c3csc(N)n3)[C@H]2SC1 (some centres undefined) [Cefpodoxime proxetil] (20 µM) | 1.03
32 | O=c1n(CCCN2CCN(c3cccc(Cl)c3)CC2)nc2ccccn12 [Trazodone hydrochloride] (20 µM) | 0.997
33 | CC1=C(C(=O)O)N2C(=O)[C@@H](NC(=O)[C@H](N)c3ccccc3)[C@H]2SC1 [Cephalexin monohydrate] (20 µM) | 0.934
34 | CCCSc1nc(N[C@@H]2C[C@H]2c2ccc(F)c(F)c2)c2nnn([C@@H]3C[C@H](OCCO)[C@@H](O)[C@H]3O)c2n1 [Ticagrelor] (20 µM) | 1.04
35 | Cc1cc(NS(=O)(=O)c2ccc(N)cc2)nc(C)n1 [Sulfisomidine] (20 µM) | 0.987
36 | CN1CCN(C(c2ccccc2)c2ccc(Cl)cc2)CC1 (centres undefined) [Chlorcyclizine hydrochloride] (20 µM) | 1
37 | OC[C@H](O)C(O)[C@@H](O)CO [L-Arabinitol] (50 µM) | 1.02
38 | CC(C)COC(=O)OCN1C(=O)CN(CCN2CC(=O)N(COC(=O)OCC(C)C)C(=O)C2)CC1=O [Sobuzoxane] (20 µM) | 0.996
39 | CCCNC(=O)NS(=O)(=O)c1ccc(Cl)cc1 [Chlorpropamide] (20 µM) | 1.03
